{
  "source": "PubChem BioAssay (NCI)",
  "experiment": "NCI Yeast Anticancer Drug Screen. Data for the sgs1 mgt1 strain (AID 161);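 also: 0% = growth of cultures given vehicle only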",
  "details": "S. cerevisiae sgs1 mgt1 strain, stronger effect = higher value",
  "method": "Growth inhibition of yeast strains with defined genetic alterations is measured as a screen for potential anti-cancer activity. Selected strains with alterations in DNA damage repair or cell cycle control were exposed to compounds and growth inhibition was measured relative to vehicle treated controls. The strain used in this assay is sgs1 mgt1",
  "key": {"[1]": {"details": "at 5.0 µM (retest, dose inferred, filed as 0.5)"}, "[2]": {"details": "at 50.0 µM (retest, dose inferred, filed as 5.0)"}},
  "note": "This is part of a sample that, as a whole, favours compounds with a hit. Of some 79,000 tested, about 15% had one in any assay. Unmarked numbers belong to inactive results. The source made the active and inactive calls. Rule as the data show it: active = growth inhibition above about 70%; inactive = the rest.",
  "data": [
    {"smiles": "Cc1cc2c(cc1O)CC[C@@H]1[C@@H]2CC[C@]2(C)[C@@H](O)CC[C@@H]12", "values": [
      {"measurement": "growth inhibition", "setting": "[1]", "value": -32, "unit": "%"},
      {"measurement": "growth inhibition", "setting": "[2]", "value": -32, "unit": "%"},
      {"measurement": "growth inhibition", "setting": "at 50.0 µM", "value": 68, "unit": "%"}
    ]},
    {"smiles": "CC(=O)N1c2ccccc2Sc2ccc3ccc(C(=O)CCl)cc3c21", "values": [
      {"measurement": "growth inhibition", "setting": "[1]", "value": "92% (active)"},
      {"measurement": "growth inhibition", "setting": "[2]", "value": "98% (active)"},
      {"measurement": "growth inhibition", "setting": "at 50.0 µM", "value": "89.9% (active)"}
    ]},
    {"smiles": "CCCCNCc1c(O)ccc2ccccc12", "values": [
      {"measurement": "growth inhibition", "setting": "[1]", "value": 17, "unit": "%"},
      {"measurement": "growth inhibition", "setting": "[2]", "value": "99% (active)"},
      {"measurement": "growth inhibition", "setting": "at 50.0 µM", "value": "99.1% (active)"}
    ]},
    {"smiles": "O=C1c2ccccc2-c2cc3ccccc3nc21", "values": [
      {"measurement": "growth inhibition", "setting": "[1]", "value": 15, "unit": "%"},
      {"measurement": "growth inhibition", "setting": "[2]", "value": 67, "unit": "%"},
      {"measurement": "growth inhibition", "setting": "at 50.0 µM", "value": 48.2, "unit": "%"}
    ]},
    {"smiles": "CCN(CC)C(=O)N1CCN(c2cccc(Cl)c2)CC1", "values": [
      {"measurement": "growth inhibition", "setting": "[1]", "value": 5, "unit": "%"},
      {"measurement": "growth inhibition", "setting": "[2]", "value": "85% (active)"},
      {"measurement": "growth inhibition", "setting": "at 50.0 µM", "value": "90.2% (active)"}
    ]},
    {"smiles": "O=C(NC1CCN(Cc2ccccc2)CC1)c1ccccc1I", "values": [
      {"measurement": "growth inhibition", "setting": "[1]", "value": "80% (active)"},
      {"measurement": "growth inhibition", "setting": "[2]", "value": "81% (active)"},
      {"measurement": "growth inhibition", "setting": "at 50.0 µM", "value": "82.6% (active)"}
    ]},
    {"smiles": "CC(C)OC(=O)Oc1c(Cl)c(Cl)c(Cl)c(Cl)c1Cl", "values": [
      {"measurement": "growth inhibition", "setting": "[1]", "value": -2, "unit": "%"},
      {"measurement": "growth inhibition", "setting": "[2]", "value": "98% (active)"},
      {"measurement": "growth inhibition", "setting": "at 50.0 µM", "value": 55, "unit": "%"}
    ]},
    {"smiles": "O=[N+]([O-])c1cc2[nH]cnc2c([N+](=O)[O-])c1NCc1ccccc1", "values": [
      {"measurement": "growth inhibition", "setting": "[1]", "value": -1, "unit": "%"},
      {"measurement": "growth inhibition", "setting": "[2]", "value": 45, "unit": "%"},
      {"measurement": "growth inhibition", "setting": "at 50.0 µM", "value": "80.5% (active)"}
    ]},
    {"smiles": "O=C1OC2(CCCC2)OC1c1ccccc1", "note": "(configuration not stated)", "values": [
      {"measurement": "growth inhibition", "setting": "[1]", "value": -2, "unit": "%"},
      {"measurement": "growth inhibition", "setting": "[2]", "value": -7, "unit": "%"},
      {"measurement": "growth inhibition", "setting": "at 50.0 µM", "value": -9.7, "unit": "%"}
    ]},
    {"smiles": "CCc1c(C)[nH]c(-c2csc(N)n2)c1C", "values": [
      {"measurement": "growth inhibition", "setting": "[1]", "value": -1, "unit": "%"},
      {"measurement": "growth inhibition", "setting": "[2]", "value": "94% (active)"},
      {"measurement": "growth inhibition", "setting": "at 50.0 µM", "value": 2.8, "unit": "%"}
    ]},
    {"smiles": "OCc1c(-c2cccc3ccccc23)sc(-c2cccc3ccccc23)c1CO", "values": [
      {"measurement": "growth inhibition", "setting": "[1]", "value": 44, "unit": "%"},
      {"measurement": "growth inhibition", "setting": "[2]", "value": 56, "unit": "%"},
      {"measurement": "growth inhibition", "setting": "at 50.0 µM", "value": "86.8% (active)"}
    ]},
    {"smiles": "CCOP(=O)(OCC)/C(C#N)=C/c1ccc(Oc2ccccc2)cc1", "values": [
      {"measurement": "growth inhibition", "setting": "[1]", "value": -11, "unit": "%"},
      {"measurement": "growth inhibition", "setting": "[2]", "value": "97% (active)"},
      {"measurement": "growth inhibition", "setting": "at 50.0 µM", "value": "91.5% (active)"}
    ]},
    {"smiles": "N#C/C(=C\\NC(=S)Nc1cc(Cl)ccc1Cl)c1nc2ccccc2s1", "values": [
      {"measurement": "growth inhibition", "setting": "[1]", "value": 2, "unit": "%"},
      {"measurement": "growth inhibition", "setting": "[2]", "value": 4, "unit": "%"},
      {"measurement": "growth inhibition", "setting": "at 50.0 µM", "value": 10.1, "unit": "%"}
    ]},
    {"smiles": "CCN(CC)C(=S)N=Nc1c(O)[nH]c2ccccc12", "values": [
      {"measurement": "growth inhibition", "setting": "[1]", "value": "81% (active)"},
      {"measurement": "growth inhibition", "setting": "[2]", "value": "99% (active)"},
      {"measurement": "growth inhibition", "setting": "at 50.0 µM", "value": "89.3% (active)"}
    ]}
  ]
}
